Compounds with a hit are over-represented: about 4.6% of the library has one in this group of screens.
NLRP3 yeast inh: NALP3 inhibition in yeast | AID 2825 | inhibition, % at 10 µM | 330,000 tested, 0.39% active | Yeast reconstituted NLRP3/ASC/caspase-1, beta-gal luminescence, 24 h;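 active = inhibition of 50% or more; inactive = inhibition below 50%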;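 note: plate controls were induced DMSO wells for no effect and uninduced yeast grown without galactose for full effect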
SKKanGAS inh: SKKanGAS growth inhibition; inhibition, % at 7.5 µM; S. pyogenes SKKanGAS, kanamycin growth, BacTiter-Glo, 6 h; AID 1662; 300,000 tested, 1.3% active;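 active = mean replicate score, as percent of positive control median, at least 50; inconclusive = mean below 50 but one replicate at or above 50; inactive = mean and every replicate below 50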;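 note: strain carries kanamycin resistance gene driven by streptokinase promoter and grows in 40 µg/ml kanamycin; loss of luminescence reflects streptokinase promoter inhibition or plain growth inhibition; 0% = median of DMSO wells and 100% = positive control at its reference dose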
PfHsp90 set2: inhibits growth of yeast expressing Plasmodium falciparum Hsp90; AID 504621; inhibition, % at 9.4 µM; S. cerevisiae expressing PfHsp90, BacTiter-Glo ATP, 48 h; yeast lacking PDR1 and PDR3 efflux regulators; 310,000 tested, 0.32% active;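 active = every replicate shows inhibition above about 80%, whatever the replicate mean, limit read from the data; inconclusive = mean inhibition reaches the set limit but some replicate falls short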;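 note: 0% = DMSO neutral controls and 100% = 20 µM radicicol positive controls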
tim10-1 inh: inhibits growth of tim10-1 mutant yeast; S. cerevisiae tim10-1 ts strain growth, BacTiter-Glo, 24 h; inhibition, % at 20 µM; 330,000 tested, 2.2% active; AID 463190;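 active = inhibition of at least 40%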;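 note: mutant grown at 25 °C; 0% = DMSO wells with yeast and 100% = wells holding no yeast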
tim23-1 inh: growth inhibitors of tim23-1 mutant yeast | S. cerevisiae tim23-1 growth, BacTiter-Glo luminescence, 24 h | inhibition, % at 20 µM | 330,000 tested, 1.3% active;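 active = growth inhibition of the mutant yeast at or above 50%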;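 note: temperature-sensitive mutant grown at 25 °C; plate controls were DMSO-treated mutant yeast for no effect and medium wells lacking yeast for full effect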
TIM10 inh: growth inhibitors of TIM10 yeast strain; inhibition, % at 10 µM; 330,000 tested, 1.4% active; S. cerevisiae TIM10 strain growth, BacTiter-Glo luminescence, 24 h;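 active = inhibition of 40% or more at the single tested concentration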;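 note: wild-type TIM10 isogenic control strain grown at permissive 25 °C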
tim10 confirm: confirmation of TIM10 yeast growth inhibitors; shares compounds with TIM10 inh; S. cerevisiae tim10 strain growth, BacTiter-Glo luminescence, 24 h; inhibition, % at 10 µM; 4,600 tested, 63% active;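 active = inhibition of yeast growth at or above a set limit in either of two replicates at 10 µM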;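 note: this counterscreen used the strain with wild-type TIM10; 0% = yeast with DMSO and 100% = medium wells lacking yeast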
tim23-1 conf: confirmation of tim23-1 mutant yeast growth inhibitors. shares compounds with tim23-1 inh. S. cerevisiae tim23-1 growth, BacTiter-Glo luminescence, 24 h. inhibition, % at 20 µM. 4,400 tested, 83% active. AID 463218;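 active = inhibition above about 39% in either of two replicate wells at 20 µM, limit read from the data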;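 note: temperature-sensitive tim23-1 mutant grown at 25 °C; 0% = DMSO wells with yeast and 100% = medium wells without yeast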
* hit, by the source's call.

CC(=O)N1CCN(S(=O)(=O)c2cccc(C(=O)OCc3ccc(C(C)(C)C)cc3)c2)CC1 was read as NLRP3 yeast inh 9, PfHsp90 set2 7, tim10-1 inh 40, tim23-1 inh 23 and TIM10 inh 13.
COc1ccccc1[C@@]1(C)ON(c2ccccc2C(F)(F)F)C1=O was read as NLRP3 yeast inh 39, PfHsp90 set2 -12, tim10-1 inh -98, tim23-1 inh 63*, TIM10 inh 65*, tim10 confirm 55* and tim23-1 conf -93.
Screening Clc1cccc(Nc2ncnc3ccc(Br)cc23)c1 returned NLRP3 yeast inh 23, SKKanGAS inh -1, PfHsp90 set2 5, tim10-1 inh 34, tim23-1 inh 54*, TIM10 inh 48*, tim10 confirm 44* and tim23-1 conf 50*.
C[C@@H]1C(c2ccc(F)cc2)=NN(c2ccccc2)[C@H]1C(=O)N1CCOC1=O was read as PfHsp90 set2 10, tim10-1 inh 34, tim23-1 inh 53*, TIM10 inh 7 and tim23-1 conf 34.
For Cc1ccc2nc(N(CCCN(C)C)C(=O)c3cc(-c4cccs4)nc4ccccc34)sc2c1 the results were NLRP3 yeast inh 31, SKKanGAS inh 18, PfHsp90 set2 -42, tim10-1 inh 40, tim23-1 inh 60*, TIM10 inh 41*, tim10 confirm 42* and tim23-1 conf 31.
CCOc1ccc(C2=NNC(c3cccs3)=Nc3ccc(OCC)cc32)cc1 was read as NLRP3 yeast inh 48, SKKanGAS inh 10, tim10-1 inh 29, tim23-1 inh 55*, TIM10 inh 52*, tim10 confirm 44* and tim23-1 conf 68*.
`Cc1ccc(Nc2nc3nonc3[nH]c2=O)cc1C` gave NLRP3 yeast inh 16, SKKanGAS inh 26, PfHsp90 set2 5, tim10-1 inh -23, tim23-1 inh -11 and TIM10 inh -5.
For Cn1c(C(=O)Nc2ccc3c(c2)OCCO3)cc2sccc21 the results were NLRP3 yeast inh 28, SKKanGAS inh -3, PfHsp90 set2 10, tim10-1 inh 18, tim23-1 inh 56*, TIM10 inh 56*, tim10 confirm 19 and tim23-1 conf 44*.
COc1cccc(Oc2nccc(N(C)C)c2C#N)c1 was read as NLRP3 yeast inh 16, SKKanGAS inh -14, PfHsp90 set2 42, tim10-1 inh 3, tim23-1 inh 17 and TIM10 inh -2.
For N/C(=N\OC(=O)c1cc(Br)ccc1Cl)c1ccccn1 the results were NLRP3 yeast inh -1, SKKanGAS inh 3, PfHsp90 set2 -10, tim10-1 inh 27, tim23-1 inh 62*, TIM10 inh 45*, tim10 confirm 65* and tim23-1 conf 45*.
For Cc1cc(C(=O)Nc2ccc(Cl)cc2)c(C)n1-c1ccccc1 the results were NLRP3 yeast inh 10, SKKanGAS inh 12, tim10-1 inh 39, tim23-1 inh 56*, TIM10 inh 36 and tim23-1 conf 54*.
`CC(OC(=O)/C=C/c1ccc2ccccc2n1)C(=O)N(C)c1ccccc1` (stereo not given) gave NLRP3 yeast inh 27, PfHsp90 set2 4, tim10-1 inh 35, tim23-1 inh 52*, TIM10 inh 43*, tim10 confirm 42* and tim23-1 conf 53*.
For O=C(Nc1nnc(Cc2ccccc2)s1)c1cccs1 the results were NLRP3 yeast inh 10, SKKanGAS inh 8, PfHsp90 set2 20, tim10-1 inh 3, tim23-1 inh 10 and TIM10 inh 0.
`C[C@@]12C(=O)Nc3ccc(F)cc3C(=O)N1[C@H]1c3cc(Cl)ccc3OC[C@@H]1[C@@H]2c1ccccc1` gave NLRP3 yeast inh -7, PfHsp90 set2 -115, tim10-1 inh 20, tim23-1 inh 54*, TIM10 inh 23 and tim23-1 conf 54*.
`CCOC(=O)/C(C#N)=C/c1cc2ccc(C)cc2nc1Cl` gave NLRP3 yeast inh 15, SKKanGAS inh 6, PfHsp90 set2 -10, tim10-1 inh 22, tim23-1 inh 56*, TIM10 inh 42*, tim10 confirm 7 and tim23-1 conf 64*.
COc1ccc2oc(C(=O)Nc3cccc(S(=O)(=O)N4CCOCC4)c3)c(C)c2c1 was read as NLRP3 yeast inh 13, PfHsp90 set2 -5, tim10-1 inh -1, tim23-1 inh -2 and TIM10 inh 3.
O=c1c2c(nc3cc(-c4ccc(F)cc4)[nH]n13)CCC2 was read as NLRP3 yeast inh 12, SKKanGAS inh -6, PfHsp90 set2 7, tim10-1 inh 12, tim23-1 inh -5 and TIM10 inh -17.
For CSc1ccc(C(=O)C2CCCN(C(=O)c3ccc4c(c3)no[n+]4[O-])C2)cc1 (stereo not given) the results were NLRP3 yeast inh 9, SKKanGAS inh -14, PfHsp90 set2 20, tim10-1 inh 24, tim23-1 inh 49, TIM10 inh 46* and tim10 confirm 35*.
For N#Cc1nc(Cc2ccccc2)oc1NCc1cccnc1 the results were NLRP3 yeast inh 1, SKKanGAS inh -4, PfHsp90 set2 -7, tim10-1 inh -1, tim23-1 inh -4 and TIM10 inh -9.
For COc1ccccc1Oc1cn[nH]c1-c1ccc(O)cc1O the results were NLRP3 yeast inh 18, SKKanGAS inh -4, PfHsp90 set2 -11, tim10-1 inh 4, tim23-1 inh 6 and TIM10 inh 16.
`O=C(Nc1ccc2oc(-c3ccccc3)nc2c1)c1cccs1` gave NLRP3 yeast inh 49, SKKanGAS inh 3, PfHsp90 set2 25, tim10-1 inh 23, tim23-1 inh 53*, TIM10 inh 73*, tim10 confirm -1 and tim23-1 conf 76*.
Screening O=C(N/N=C/c1cc(Br)cc(Br)c1O)c1ccncc1 returned NLRP3 yeast inh 26, SKKanGAS inh 69*, tim10-1 inh 28, tim23-1 inh 65*, TIM10 inh 45*, tim10 confirm 51* and tim23-1 conf 65*.
`COc1ccc(C)cc1NC(=O)CN1C(=O)COc2ccc(S(=O)(=O)N3CCCCC3)cc21` gave NLRP3 yeast inh 5, SKKanGAS inh -1, PfHsp90 set2 13, tim10-1 inh 3, tim23-1 inh 2 and TIM10 inh 6.
For Cc1cc(=O)n2nc(N3CCCC(C(=O)Nc4ccc(C)c(C)c4)C3)sc2n1 (stereo not given) the results were NLRP3 yeast inh -11, SKKanGAS inh 1, PfHsp90 set2 14, tim10-1 inh 8, tim23-1 inh 16 and TIM10 inh -2.

Source: PubChem BioAssay
